In PubChem BioAssay AID588726 (The Scripps Research Institute Molecular Screening Center, 2011):
Hit rate of the full screen: of about 360,000 compounds, about 8,200 (2.3%) were called active. Only a selection was taken, and actives are over-represented in it overall. A number with no mark means an inactive call. Rule as the data show it: active = inhibition above about 27%; inactive = the rest.

What follows are compounds tested against Fructose-bisphosphate aldolase (Mycobacterium tuberculosis (strain ATCC 25618 / H37Rv)) (UniProt P9WQA3) (assay: M. tuberculosis aldolase activity blockers – biochemical, fluorescence, strain H37Rv, primary screen (AID 588726;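 also: 0% = vehicle and 100% = reference inhibitor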)). Details: purified M. tuberculosis FBA, fluorescence read-out, at 1 µM, stronger effect = higher value.
Fructose-bisphosphate aldolase (Mycobacterium tuberculosis (strain ATCC 25618 / H37Rv)), sequence (P9WQA3 whole entry, looked up): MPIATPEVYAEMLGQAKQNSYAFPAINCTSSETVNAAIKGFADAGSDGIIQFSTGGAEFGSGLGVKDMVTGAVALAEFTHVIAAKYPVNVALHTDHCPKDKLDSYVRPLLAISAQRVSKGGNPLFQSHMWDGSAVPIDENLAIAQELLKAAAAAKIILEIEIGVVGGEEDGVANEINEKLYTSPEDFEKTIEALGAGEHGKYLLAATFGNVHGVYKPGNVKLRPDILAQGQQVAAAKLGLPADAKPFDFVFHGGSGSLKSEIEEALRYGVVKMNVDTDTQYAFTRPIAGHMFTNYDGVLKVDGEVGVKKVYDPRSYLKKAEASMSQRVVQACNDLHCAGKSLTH

SMILES | inhibition
COc1cc(-c2nnc(NC(=O)CS(=O)(=O)c3ccc(Cl)cc3)o2)cc(OC)c1OC | -1.58%
O=C(OCC(=O)N(CCc1ccccc1)Cc1ccccc1)c1ccccc1[N+](=O)[O-] | -2.21%
CCc1ccc(N2CC(C(=O)NC3=NCCS3)CC2=O)cc1 (stereo not given) | 4.59%
CCOCCc1c(O)nc(SCC(=O)NCc2ccco2)[nH]c1=O | 2.42%
CCOC(=O)N1CCC(NC(=O)CCc2cn(C)c3ccccc23)CC1 | 8.05%
C[C@H](OC(=O)n1ccnc1)[C@@H]1O[C@@]2(C)CCC[C@@H]1O2 | -0.83%
O=C(COc1ccc2ccccc2c1)N1CCN(C(=O)c2cccs2)CC1 | -0.2%
O=C(CSCc1ccccc1Cl)NNC(=O)c1ccccc1 | -0.9%
CCN(CC(=O)Nc1cc(Cl)ccc1C)C(=O)CSCc1ccc(C)cc1 | 2.85%
Cc1cccc(C)c1NC(=O)c1ccc(CN2CCc3ccccc3C2)cc1 | 1.47%
CCOC(=O)c1c(-c2ccccc2)oc2ccc(OCC(N)=O)cc12 | 72.7% (active)
S=c1[nH]cc(-c2ccc(Cl)cc2)n1-c1ccccc1 | -0.17%
CC(=O)N1N=C(c2ccncc2)OC1(Cc1ccccc1)Cc1ccccc1 | 46.8% (active)
Cc1ccc(NC(=O)CN(C)C(=O)c2ccc(Br)o2)cc1 | 0.61%
CC1CCCN(C(=O)c2cc(-c3ccco3)nc3ccccc23)C1 (stereo not given) | 114% (active)
Cc1cc(C)cc(Oc2nc3c(C)cccn3c(=O)c2/C=C(\C#N)C(=O)NC2CCS(=O)(=O)C2)c1 (stereo not given) | 16.1%
COC(=O)c1ccccc1NC(=O)C1CC(=O)N(c2ccc(OC)cc2)C1 (stereo not given) | 2.12%
CCN(CC(=O)NCc1cccs1)c1nnnn1-c1ccccc1 | -0.27%
COCc1c(C(=O)OCc2c(C)noc2C)oc2ccccc12 | 5.69%
Cc1cc(C(=O)OCC(=O)Nc2nccs2)c2ccccc2n1 | -2.68%
CC(C)CN(C(=O)c1ccc2c(c1)OCO2)C1CCS(=O)(=O)C1 (stereo not given) | -0.95%
Cc1cc2nc(C(F)(F)F)cc(-c3cccs3)n2n1 | 9.4%
COc1ccc(N(CC(=O)Nc2ccc(F)c(F)c2)S(=O)(=O)c2c(C)[nH]c(=O)[nH]c2=O)cc1 | 0.84%

SMILES | inhibition
COc1ccc2[nH]c3nc(SCC(=O)NC4CC4)nnc3c2c1 | -8.79%
Cc1cc(C)c2[nH]c(=O)c(CN(Cc3ccccc3)C(=S)NCCCN(C)C)cc2c1 | 5.66%
O=S(=O)(c1ccccc1)N1CN(Cc2ccc(F)cc2)c2nc3ccccc3nc21 | 1.18%
CCCCCC(=O)Nc1ccc(-c2cn3cccnc3n2)cc1 | 131% (active)
COc1ccc(NC(=O)C2Cc3c(-c4ccc(Cl)cc4)ccnc3O2)cc1 (stereo not given) | -1.52%
COCCCn1c(C(=O)NC2CCCCC2)cc2c(=O)n3cccc(C)c3nc21 | 37.6% (active)
Cc1ccc(CNC(=O)c2ccccc2CCc2ccccc2)cc1 | -1.34%
O=C(COc1ccc(Cl)cc1Cl)NCCCNC(=O)c1cnccn1 | 4.96%
CN(C)C(=O)c1coc2nc3ccccc3nc12 | 131% (active)
CCN(C(=O)c1cc([N+](=O)[O-])ccc1NCc1cccnc1)c1ccccc1 | 2.57%
O=Cc1c(N2CCN(c3cccc(Cl)c3)CC2)nc2ccccn2c1=O | 6.06%
COc1ccccc1-c1oc2ccccc2c1C#CCCCCO | 30.8% (active)
c1ccc2c(-c3nn4nnnc4c4ccccc34)cccc2c1 | 1.01%
Nc1nc2cc(Cl)ccc2n1N | 1.5%
C[C@H]1CN([C@@H](C)CO)C(=O)c2cc(-c3cccc(F)c3)cnc2O[C@@H]1CN(C)S(C)(=O)=O | 2.59%
CCC1Oc2ccccc2N(CC(=O)NCCCN2CCN(CC)CC2)C1=O (stereo not given) | -0.48%
Brc1cnc2ccccc2c1N1CCCCC1 | 51.2% (active)
O=C1OCC2=C1C(c1ccccc1)CC(=O)N2c1cccc(F)c1 (stereo not given) | -3.03%
COc1ccccc1-c1sc2ccccc2c1C#CC1(O)CCCCC1 | 6.51%
N#Cc1ccc(OCc2nnc(-c3ccc([N+](=O)[O-])cc3)o2)cc1 | 0.59%
CCOCCCN(C)C1CCN(C(=O)c2oc3ccccc3c2NC(=O)Cc2cccc([N+](=O)[O-])c2)CC1 | -1.05%
O=c1onc(-c2cccs2)n1Cc1ccccc1 | 1.37%
